Measured values reported in PubChem BioAssay (NCATS).
Inconclusive results are not listed. Activity calls are given as the source filed them. Calls follow the shape of the dose curve; as a rule, active = well fitted cell-killing curve with a large enough effect; inconclusive = small, poorly fitted or top-dose-only effect, or effect the other way; inactive = flat fitted curve, though single readings scatter.

Legend:
Test in all cases: Primary qHTS to identify gynecologic anti-cancer compounds using libraries of approved drugs and bioactive compounds (AID 1345084); also: nearly all actives have a fitted effect of over 55% in size
C33A = conditions: Gynecologic cancer cell panel viability, ATPlite luminescence, 48 h; series mostly up to 57.5 µM
Summary of the method: (§1)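 Cells, 1,000 per well, were allowed to settle for 16 h at 37 C before compound addition. Five concentrations were tested for 48 h, and viability was read by ATPlite luminescence after 15 min at room temperature.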

CAOV3 = conditions: Gynecologic cancer cell panel viability, ATPlite luminescence, 48 h; series mostly up to 57.5 µM
Summary of the method: as §1

CASKI = conditions: Gynecologic cancer cell panel viability, ATPlite luminescence, 48 h; series mostly up to 57.5 µM
Summary of the method: as §1

Es-2 = conditions: Gynecologic cancer cell panel viability, ATPlite luminescence, 48 h; series mostly up to 57.5 µM
Summary of the method: as §1

HeLa = conditions: Gynecologic cancer cell panel viability, ATPlite luminescence, 48 h; series mostly up to 57.5 µM
Summary of the method: as §1

Hek293T = conditions: Gynecologic cancer cell panel viability, ATPlite luminescence, 48 h, control line for the selectivity index; series mostly up to 57.5 µM
Summary of the method: as §1

JEG-3 = conditions: Gynecologic cancer cell panel viability, ATPlite luminescence, 48 h; series mostly up to 57.5 µM
Summary of the method: as §1

OV90 = conditions: Gynecologic cancer cell panel viability, ATPlite luminescence, 48 h; series mostly up to 57.5 µM
Summary of the method: as §1

Tov-21-G = conditions: Gynecologic cancer cell panel viability, ATPlite luminescence, 48 h; series mostly up to 57.5 µM
Summary of the method: as §1

Tov112D = conditions: Gynecologic cancer cell panel viability, ATPlite luminescence, 48 h; series mostly up to 57.5 µM
Summary of the method: as §1

SKOV3 = conditions: Gynecologic cancer cell panel viability, ATPlite luminescence, 48 h; series mostly up to 57.5 µM
Summary of the method: as §1

PA-1 = conditions: Gynecologic cancer cell panel viability, ATPlite luminescence, 48 h; series mostly up to 57.5 µM
Summary of the method: as §1
% is scaled to controls: 0 for no effect and ±100 for the full control effect; potency is read from the fitted curve at half-maximal effect.

C/C=C/c1ccc2oc(-c3ccc(O)c(OC)c3)c(C)c2c1
inactive: Potency (C33A) | Potency (CAOV3) | Potency (CASKI) | Potency (Es-2) | Potency (HeLa) | Potency (Hek293T) | Potency (JEG-3) | Potency (Tov-21-G) | Potency (Tov112D)
active: Potency (OV90) 20 µM

C/C(=C\C=C\C(C)C1CCC2(C)C3CCC4C(C)(C)C(=O)CCC45CC35CCC12C)C(=O)O (centres undefined)
inactive: Potency (C33A) | Potency (CAOV3) | Potency (CASKI) | Potency (Es-2) | Potency (HeLa) | Potency (Hek293T) | Potency (JEG-3) | Potency (OV90) | Potency (SKOV3) | Potency (Tov-21-G) | Potency (Tov112D)

O=C1NC2CCc3nc4ccccc4c(=O)n3C2=Nc2ccccc21 (centres undefined)
inactive: Potency (C33A) | Potency (CAOV3) | Potency (CASKI) | Potency (Es-2) | Potency (HeLa) | Potency (Hek293T) | Potency (JEG-3) | Potency (OV90) | Potency (SKOV3) | Potency (Tov-21-G) | Potency (Tov112D)

C/C=C(\C)C(=O)O[C@H]1[C@@H](O[C@]2(COC(=O)CC(C)C)O[C@H](COC(=O)C(C)CC)[C@@H](OC(C)=O)[C@@H]2O)O[C@H](COC(C)=O)[C@@H](O)[C@@H]1O (some centres undefined)
inactive: Potency (C33A) | Potency (CAOV3) | Potency (CASKI) | Potency (Es-2) | Potency (HeLa) | Potency (Hek293T) | Potency (JEG-3) | Potency (OV90) | Potency (SKOV3) | Potency (Tov-21-G) | Potency (Tov112D)

C/C=C/C=C/C(O)=C1\C(O)=C(C)C(=O)[C@@]2(C)OC(=O)[C@@](C)(NC(=O)/C=C/C(=O)O)[C@@H]12
inactive: Potency (C33A) | Potency (CAOV3) | Potency (CASKI) | Potency (Es-2) | Potency (HeLa) | Potency (Hek293T) | Potency (JEG-3) | Potency (OV90) | Potency (SKOV3) | Potency (Tov-21-G) | Potency (Tov112D)

CC(C)c1cc2c(c(O)c1O)[C@@]13CCCC(C)(C)[C@@H]1[C@H](OC3=O)C2=O
inactive: Potency (C33A) | Potency (CAOV3) | Potency (CASKI) | Potency (Es-2) | Potency (HeLa) | Potency (Hek293T) | Potency (JEG-3) | Potency (OV90) | Potency (SKOV3) | Potency (Tov-21-G) | Potency (Tov112D)

N[C@H]1Cc2ccccc2N(O)C1=O
inactive: Potency (C33A) | Potency (CAOV3) | Potency (CASKI) | Potency (Es-2) | Potency (HeLa) | Potency (Hek293T) | Potency (JEG-3) | Potency (PA-1) | Potency (SKOV3) | Potency (Tov-21-G) | Potency (Tov112D)

C[C@@H]1O[C@@H](O[C@H]2[C@H](OC(=O)[C@]34CCC(C)(C)C[C@H]3C3=CCC5[C@@]6(C)C[C@H](O)[C@H](O[C@@H]7O[C@H](CO)[C@@H](O)[C@H](O)[C@H]7O)[C@@](C)(CO)C6[C@H](O)C[C@@]5(C)[C@]3(C)CC4)OC[C@H](O)[C@@H]2O)[C@H](O)[C@H](O)[C@H]1O[C@@H]1OC[C@@H](O)[C@H](O[C@@H]2OC[C@](O)(CO)[C@H]2O)[C@H]1O (some centres undefined)
inactive: activity change, negative = cytotoxicity (C33A) 7.14% [at 6.55 µM] | activity change, negative = cytotoxicity (CAOV3) 10.8% [at 6.55 µM] | activity change, negative = cytotoxicity (CASKI) 15.5% [at 6.55 µM] | activity change, negative = cytotoxicity (Es-2) 6.38% [at 6.55 µM] | activity change, negative = cytotoxicity (HeLa) 4.34% [at 6.55 µM] | activity change, negative = cytotoxicity (Hek293T) 3.42% [at 6.55 µM] | activity change, negative = cytotoxicity (JEG-3) 3.02% [at 6.55 µM] | activity change, negative = cytotoxicity (OV90) 1.6% [at 6.55 µM] | activity change, negative = cytotoxicity (SKOV3) 1.77% [at 6.55 µM] | activity change, negative = cytotoxicity (Tov-21-G) -2.34% [at 6.55 µM] | activity change, negative = cytotoxicity (Tov112D) 7.29% [at 6.55 µM]

Cc1[nH]nc(C(F)(F)F)c1Cc1sc2c(c1C(=O)N1C[C@](C)(O)CO1)c(=O)n(C)c(=O)n2C(C)C
inactive: Potency (C33A) | Potency (CAOV3) | Potency (CASKI) | Potency (Es-2) | Potency (HeLa) | Potency (Hek293T) | Potency (JEG-3) | Potency (OV90) | Potency (Tov-21-G) | Potency (Tov112D)

O=C(CC1C(=O)Nc2ccccc21)OC[C@H]1O[C@@H](OCCc2ccc(O)cc2)[C@H](O)[C@@H](O)[C@@H]1O (some centres undefined)
inactive: Potency (C33A) | Potency (CAOV3) | Potency (CASKI) | Potency (Es-2) | Potency (HeLa) | Potency (Hek293T) | Potency (JEG-3) | Potency (OV90) | Potency (Tov-21-G) | Potency (Tov112D)

CCCCc1ccc(C(=O)Nc2cc(-c3ccc(Cl)cc3)nn2-c2ccc(Cl)cc2)cc1
inactive: Potency (C33A) | Potency (CAOV3) | Potency (CASKI) | Potency (Es-2) | Potency (HeLa) | Potency (Hek293T) | Potency (JEG-3) | Potency (OV90) | Potency (Tov-21-G) | Potency (Tov112D)

CC1(C)CC[C@]2(C(=O)O)CC[C@]3(C)C(=CCC4[C@@]5(C)CC[C@H](O[C@@H]6O[C@H](C(=O)O)[C@@H](O[C@@H]7OC[C@@H](O)[C@H](O)[C@H]7O)[C@H](O)[C@H]6O)C(C)(C)C5CC[C@]43C)C2C1O (some centres undefined)
inactive: Potency (C33A) | Potency (CAOV3) | Potency (CASKI) | Potency (Es-2) | Potency (HeLa) | Potency (Hek293T) | Potency (JEG-3) | Potency (OV90) | Potency (SKOV3) | Potency (Tov-21-G) | Potency (Tov112D)

CN(CCc1ccc(Nc2ncc(-c3cccnc3)s2)cc1)Cc1ccccc1
inactive: Potency (C33A) | Potency (CAOV3) | Potency (CASKI) | Potency (Es-2) | Potency (HeLa) | Potency (Hek293T) | Potency (JEG-3) | Potency (OV90) | Potency (Tov-21-G) | Potency (Tov112D)

C=C[C@@]12COC(=O)C(=C)C1[C@@H](O)[C@H](C(=C)C(=O)OC)[C@@H](OC(=O)C(=C)CO)C2 (some centres undefined)
inactive: Potency (C33A) | Potency (CAOV3) | Potency (CASKI) | Potency (Es-2) | Potency (HeLa) | Potency (Hek293T) | Potency (JEG-3) | Potency (OV90) | Potency (Tov-21-G) | Potency (Tov112D)

C=C(C(=O)O)C1CC2=C(C)CCCC2(C)C[C@@H]1O (some centres undefined)
inactive: Potency (C33A) | Potency (CAOV3) | Potency (CASKI) | Potency (Es-2) | Potency (HeLa) | Potency (Hek293T) | Potency (JEG-3) | Potency (OV90) | Potency (SKOV3) | Potency (Tov-21-G) | Potency (Tov112D)
